# Screening results deposited in PubChem BioAssay by several laboratories.
# Most compounds without a hit are left out; they make up all but 27% or so of the library.
# Cav3 T inh – blocks human Cav3.2 T-type calcium channel; hit rate 4% among 100,000; B-score at 10 µM; O95180; AID 449739; Cav3.2-expressing cells, Fluo-4 calcium fluorescence FDSS; hits give low values;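 active = single-dose well whose peak fluorescence ratio is a statistical outlier from its plate by either plate-standardised score or position-corrected B-score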
# CYP2C9 act – activators of human CYP2C9. hit rate 1.4% among 96,000. activation factor at 5 µM. recombinant CYP2C9, luciferin-H conversion, luminescence; hits give high values; factor 1 = untreated enzyme, 0 = blocked;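 active = activation factor of 2 or more for CYP2C9 at a 5 µM dose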;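 also: 0 = sulfaphenazole-blocked wells and 1 = vehicle-only wells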
# Target sequence (P11712 whole entry, looked up): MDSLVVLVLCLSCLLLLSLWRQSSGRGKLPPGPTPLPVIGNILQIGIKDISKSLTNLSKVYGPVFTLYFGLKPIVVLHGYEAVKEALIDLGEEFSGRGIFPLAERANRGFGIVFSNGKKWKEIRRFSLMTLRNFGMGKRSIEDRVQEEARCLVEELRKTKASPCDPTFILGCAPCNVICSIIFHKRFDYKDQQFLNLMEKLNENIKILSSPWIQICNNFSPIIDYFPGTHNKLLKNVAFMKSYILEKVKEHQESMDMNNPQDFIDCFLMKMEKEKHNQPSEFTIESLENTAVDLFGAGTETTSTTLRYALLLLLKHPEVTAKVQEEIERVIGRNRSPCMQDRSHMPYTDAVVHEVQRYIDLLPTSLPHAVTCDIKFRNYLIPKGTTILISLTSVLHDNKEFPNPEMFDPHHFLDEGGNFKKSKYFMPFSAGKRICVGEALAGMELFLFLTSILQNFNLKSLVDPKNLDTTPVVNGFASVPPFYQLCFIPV
# CYP2C19 act – cytochrome P450 2C19 (human) activation; recombinant CYP2C19, luciferin-H EGE luminescence; hits give high values; 0 = fully inhibited enzyme, 1 = untreated enzyme; 96,000 tested, under 10 active; AID 1025; P33261; activation factor at 5 µM;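 active = activation factor of at least 2 at 5 µM in the primary screen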;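 also: 0 = wells with 2.5 mM tranylcypromine and 1 = vehicle-only wells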
# CYP2C9 inhib – inhibitors of human CYP2C9; CYP2C9 Supersomes, luciferin-H conversion, luminescence; hit rate 20% among 96,000; P11712; inhibition, % at 5 µM;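 active = blocking of liver enzyme CYP2C9 beyond about 50% at 5 µM, limit read from the data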
# CYP2C19 inh – blocks human cytochrome P450 2C19; P33261; CYP2C19 Supersomes, luciferin-H EGE luminescence, 30 min; inhibition, % at 5 µM; hit rate 21% among 96,000; AID 778;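 active = CYP2C19 inhibition above a set limit at 5 µM in the primary screen, cut at about 50% in these data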;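 also: plate controls were negative control wells for no effect and 2.5 mM tranylcypromine positive control for full effect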
# * marks the source's active call; other numbers are inactive results; . = no result shown.
SMILES,Cav3 T inh,CYP2C9 act,CYP2C19 act,CYP2C9 inhib,CYP2C19 inh
CC(C)C(OC(=O)c1nsc(Cl)c1Cl)C(=O)NCc1ccc2c(c1)OCO2 (centres undefined),2,0.3,0.6,65*,43
COc1ccc(CNC(=O)/C=C/c2cc([N+](=O)[O-])ccc2OC(F)F)cc1,0.76,1,0.9,-2,7
COc1ccc2cc(CN(C(=O)Nc3ccccc3OC)C3CCCC3)c(=O)[nH]c2c1,-3,0.5,0.8,51*,23
COc1ccc(OC)c(-n2c(SCC(C)=O)nnc2-c2cccc(S(=O)(=O)N(C)C)c2)c1,2.1,0.8,0.9,17,14
Cc1ccc(C)c(S(=O)(=O)c2c(N)n(/N=C/c3ccco3)c3nc4ccccc4nc23)c1,0.66,0.1,0.4,86*,63*
COC(C(=O)Nc1ccccc1F)c1ccccc1 (centres undefined),0.74,1.1,0.3,-13,66*
COc1ccc(C(=O)Nn2c(SCC(=O)NCC3CCCO3)nc3ccccc3c2=O)cc1 (centres undefined),-0.09,0.4,0.8,60*,19
COC(=O)c1ccc(NC(=O)Nc2ccc(F)c(Cl)c2)cc1,0.66,0.8,0.9,18,6
O=C(C1CCC1)N1CCc2cc(S(=O)(=O)NCC3COc4ccccc4O3)ccc21 (centres undefined),-0.72,0.8,0.8,25,17
O=C1CN(C(=O)c2ccco2)C(c2ccccc2)c2cc(Cl)ccc2N1 (centres undefined),-0.39,0.3,0.4,71*,59*
Cc1cc(NC(=O)c2cc3n(n2)C(C(F)(F)F)CC(c2ccco2)N3)no1 (centres undefined),-0.13,0.5,0.9,51*,13
COC(=O)C1C2C=CC3(CN(CC4CCCO4)C(=O)C13)O2 (centres undefined),0.22,1.1,1,-11,-1
O=C1CSC(c2cn(-c3ccccc3)nc2-c2ccccc2)N1Cc1ccco1 (centres undefined),-4.7*,0,0.1,96*,86*
CCC(C)C(NC(=O)[C@@H](NC(=O)c1ccccc1F)C(C)C)C(=O)OC (some centres undefined),2,1,0.9,2,11
O=c1cc2c(nn1Cc1ccccc1Cl)-c1ccccc1CC2,-2.7,0.1,0,94*,95*
Oc1ccc(CNC2CCCCC2)cc1,.,1.1,1,-13,-4
Cc1cc(O)ccc1C1(c2ccc(O)cc2C)OC(=O)c2ccccc21,-4.2,.,.,.,.
COc1cccc(OCCNc2cc(N3CCCCC3)ccc2[N+](=O)[O-])c1,-4.1*,0.3,0.7,70*,26
Cc1ccccc1OCc1nnc(SCC(=O)Nc2ccc3nc(SCC(=O)NC(C)(C)C)sc3c2)n1C,0.85,0.2,0.5,75*,53*
CCN(CC)S(=O)(=O)c1ccc2c(c1)nc(SCn1nnc3ccccc3c1=O)n2CC,0.0097,0.3,0.8,68*,20
CS(=O)(=O)N(CC(=O)Nc1ccc2c(c1)OCO2)Cc1ccccc1,-0.0064,0.5,0.3,48,70*
CN(C)C(=O)c1cn(-c2ccccc2)nc1-c1cccs1,0.008,1.1,1.1,-11,-10
COc1cccc(C2C3=C(CC(C)(C)CC3=O)Nc3cc4c(cc32)OCO4)c1 (centres undefined),-0.5,0.1,0.3,93*,72*
Cc1ccc(O)c(Sc2cc(C)ccc2O)c1,.,0,0,96*,97*
O=C(Oc1ccccc1C(=O)Oc1ccccc1)c1ccco1,-1.2,0.5,0.6,47,38
SMILES,Cav3 T inh,CYP2C9 act,CYP2C19 act,CYP2C9 inhib,CYP2C19 inh
Cn1c(SCc2ccccc2)nnc1-c1c[nH]c2ccccc12,-0.052,0.6,0.5,44,49
CNc1nc(CCN2C(=O)c3ccccc3C2=O)cs1,.,0.9,0.2,7,82*
COc1ccc(-c2cc(C(=O)N/N=C/c3sccc3C)c3ccccc3n2)c(OC)c1,-3.7,0.1,0.3,88*,65*
O=C(CCn1c(=O)oc2ccccc21)N1CCN(c2ccccc2F)CC1,-0.54,0.7,0.3,27,73*
CCN(CC)S(=O)(=O)c1ccc(C(=O)OCC(=O)N2CCN(C(=O)c3ccco3)CC2)cc1,-0.017,0,0.8,96*,15
COc1ccc(-c2nc3ccccc3c(C(=O)Nc3ccc(S(=O)(=O)Nc4cc(C)on4)cc3)c2C)cc1,2.1,1.1,1.2,-8,-21
O=c1/c(=C\c2ccc(O)cc2)sc2n1C(c1ccccc1)C(c1ccccc1)=NN=2 (centres undefined),-3,0.4,0.8,56*,24
Cc1noc(C)c1COC(=O)Cc1ccc(Cl)c(Cl)c1,.,0.9,0.7,12,32
COc1ccc(OC)c(C(=O)c2coc3ccc(OCC(=O)O)cc23)c1,-0.35,0.9,1,5,4
O=C(N/N=C/c1cccc(OC2CSC2)c1)c1ccccc1O,0.62,1.1,1,-7,-5
Cn1c(C(=O)NCc2cccnc2)cc2sc(Cl)cc21,-0.11,0.1,0,89*,97*
Cc1noc(/C=C/N(C)C)c1S(=O)(=O)N1CCc2ccccc21,-1.6,0.5,0.3,48,67*
O=C(NCCN1CCN(c2ccccc2)CC1)C1CCCN(S(=O)(=O)c2cnc[nH]2)C1 (centres undefined),0.17,0.8,0.9,19,12
CC1(c2ccccc2)CC(C)(C)N(C(=O)C2CCCO2)c2ccccc21 (centres undefined),-4.5*,0.3,0.2,66*,77*
Cc1cccc(CS(=O)(=O)Cc2ccc(C(=O)NCc3cccnc3)o2)c1,0.53,1.1,0.2,-14,82*
CC(C)n1nnnc1SCC(=O)NCc1ccc2c(c1)OCO2,-0.098,0.6,0.5,40,46
CCCn1c(SCC(=O)Nc2nc(C)c(C(=O)OC)s2)nnc1C(C)C,-0.056,0.7,0.6,28,38
O=c1cc2c(nn1Cc1cccc(Cl)c1)-c1ccccc1CC2,-1.8,0,0.2,100*,84*
Cc1ccc(NC(=O)NCCCc2ccccc2)cc1,-1,0.8,0.4,24,59*
COc1ccc(CC(=O)Nc2ccc(OC)c(NC(=O)c3ccco3)c2)cc1,0.91,0.8,0.9,17,11
CN1CCc2c(n(CC(O)CN3C(=O)c4ccccc4S3(=O)=O)c3ccccc23)C1=O (centres undefined),-1.8,.,.,.,.
CC(C)(C)c1cc(NC(=O)COC(=O)C2CC2)n(-c2ccccc2)n1,0.21,0.8,0.4,23,56*
CCN(CC(O)Cn1c2ccccc2c2ccccc21)S(=O)(=O)c1ccc(F)cc1 (centres undefined),-0.93,0,0,97*,100*
COc1ccccc1NC(=O)c1ccc(S(=O)(=O)N(C)C)cc1,0.94,1,0.9,-2,10
CC1CCN(c2nc3c(c(=O)[nH]c(=O)n3C)n2Cc2ccccc2)CC1,-0.7,0.8,0.8,17,22
COc1ccc(C=O)cc1COc1ccc(Cl)cc1[N+](=O)[O-],-0.039,0.9,0.9,15,14
